These results are taken from PubChem BioAssay (NCI).

Test systems include NCI-H23 lung; NCI-H226 lung; NCI-H322M lung; HOP-62 NSCLC; NCI-H460 lung; HOP-92 NSCLC; NCI-H522 lung; A549/ATCC NSCLC; 786-0 renal; COLO 205 colon; DU-145 prostate; K-562 leukemia; MALME-3M melanoma; MDA-MB-231 breast; RXF 393 renal; SF-268 CNS; SF-295 CNS; SF-539 CNS; UACC-257 melanoma; M14 melanoma.
Common to all, as to assay: NCI-60 one-dose screen, 48 h (100 = growth as untreated, 0 = no growth, -100 = all killed)
Details in all cases: 10 µM unless noted

This is part of a sample that, as a whole, favours compounds with a hit. Of some 83,000 tested, about 20% had one in any assay.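 Growth was measured after 48 h exposure to one concentration of compound in 96-well plates. Values under 10 count as active.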 Unmarked numbers belong to inactive results. Activity calls are given as the source filed them.

Regarding `C=CCOC(=O)C1=C(C)N(CC)C(=O)N(CC)C1c1c(Cl)n(C)c2ccccc12` (stereo not given), the growth was 78.7% in the assay on NCI-H23 lung; 95.1% in the assay with NCI-H226 lung; 74.4% with NCI-H322M lung; 84.1% with HOP-62 NSCLC; 88.1% in the assay on NCI-H460 lung; 21.6% in the assay with HOP-92 NSCLC. Moreover, the growth in the assay on NCI-H522 lung is 84.8%; with A549/ATCC NSCLC it was 63.7%; in the assay on 786-0 renal it was 91.9%; in the assay with COLO 205 colon, 96.9%; with DU-145 prostate, 99.4%; with K-562 leukemia it was 93%. Also, the growth in the assay on MALME-3M melanoma was 96.2%; with MDA-MB-231 breast, 80.6%; with RXF 393 renal, 98.3%; in the assay with SF-268 CNS, 87.3%; in the assay on SF-295 CNS, 69.3%; in the assay on SF-539 CNS, 88.2%. The growth was 89.9% with UACC-257 melanoma and 75.1% with M14 melanoma.

With `Cc1c(CC(=O)Nc2ccccc2)nnn1-c1ccccc1`, the growth in the assay with NCI-H23 lung was 100%; in the assay with NCI-H226 lung, 109%; in the assay on NCI-H322M lung, 105%; in the assay with HOP-62 NSCLC, 108%; in the assay with NCI-H460 lung it was 106%; in the assay with HOP-92 NSCLC, 108%. In addition, the growth in the assay with NCI-H522 lung is 93.4%; with A549/ATCC NSCLC, 107%; in the assay on 786-0 renal, 107%; in the assay with COLO 205 colon it was 112%; in the assay with DU-145 prostate, 115%; with K-562 leukemia, 101%. Further, the growth was 106% in the assay on MALME-3M melanoma; 118% in the assay on MDA-MB-231 breast; 120% in the assay on RXF 393 renal; 104% in the assay with SF-268 CNS; 109% in the assay on SF-295 CNS; 100% in the assay on SF-539 CNS. In addition, the growth in the assay on UACC-257 melanoma is 104%; in the assay on M14 melanoma, 108%.

With `CC1(C)C2=C(C(=O)N1Cc1ccccc1)C(c1ccco1)N(C(=O)C1CCC1)CCN2` (stereo not given), the growth is 95.8% in the assay with NCI-H23 lung; 116% with NCI-H226 lung; 107% in the assay on NCI-H322M lung; 103% in the assay with HOP-62 NSCLC; 106% with NCI-H460 lung; 115% with HOP-92 NSCLC. Besides, the growth is 93.8% with NCI-H522 lung; 75.8% in the assay with A549/ATCC NSCLC; 99.5% in the assay on 786-0 renal; 112% with COLO 205 colon; 110% with DU-145 prostate; 110% in the assay with K-562 leukemia. Also, the growth was 105% with MALME-3M melanoma; 95.5% with MDA-MB-231 breast; 136% with RXF 393 renal; 96.5% with SF-268 CNS; 108% in the assay with SF-295 CNS; 101% in the assay with SF-539 CNS. Besides, the growth with UACC-257 melanoma was 95.6%; in the assay on M14 melanoma, 103%.

Take `O=C(c1ccc(F)cc1)C1CCN(CCn2c(=O)[nH]c3ccccc3c2=O)CC1`: the growth was 99.6% with NCI-H23 lung; 97.8% in the assay with NCI-H226 lung; 105% in the assay on NCI-H322M lung; 108% in the assay on HOP-62 NSCLC; 122% in the assay on NCI-H460 lung; 87.8% in the assay with HOP-92 NSCLC. The growth with NCI-H522 lung is 82.9%; with A549/ATCC NSCLC, 107%; in the assay with 786-0 renal it was 97%; in the assay with COLO 205 colon, 103%; in the assay with DU-145 prostate, 108%; in the assay on K-562 leukemia it was 100%. Also, the growth with MALME-3M melanoma was 89.3%; in the assay with MDA-MB-231 breast it was 110%; with RXF 393 renal, 115%; in the assay on SF-268 CNS it was 103%; in the assay on SF-295 CNS it was 97.6%; in the assay with SF-539 CNS it was 103%. Further, the growth in the assay with UACC-257 melanoma was 110%; in the assay with M14 melanoma, 104%.

For `O=C(Nc1ncc(Cc2ccc(Cl)cc2)s1)c1ccc2c(c1)OCCO2`, the growth in the assay on NCI-H23 lung was 37%; in the assay with NCI-H226 lung, 23.5%; in the assay on NCI-H322M lung it was 46.8%; in the assay on HOP-62 NSCLC, 26.8%; with NCI-H460 lung, 8% (active); in the assay on HOP-92 NSCLC it was 60.6%. The growth in the assay with NCI-H522 lung was 2.46% (active); in the assay with A549/ATCC NSCLC, 18%; with 786-0 renal, 38.7%; in the assay with COLO 205 colon it was -13.7% (active); in the assay with DU-145 prostate, 16.6%; in the assay on K-562 leukemia, 8.41% (active). Also, the growth in the assay on MALME-3M melanoma is 57.8%; in the assay on MDA-MB-231 breast, 10.9%; in the assay with RXF 393 renal, 3.74% (active); with SF-268 CNS, 42.9%; in the assay with SF-295 CNS, 11.7%; in the assay with SF-539 CNS, -4.99% (active). In addition, the growth was 44.1% with UACC-257 melanoma and 17.3% in the assay with M14 melanoma.

As for `O=c1ccc2c(ccc3ncccc32)o1`, the growth in the assay with NCI-H23 lung was 106%; in the assay on NCI-H226 lung it was 104%; in the assay with NCI-H322M lung, 101%; in the assay on HOP-62 NSCLC, 109%; in the assay with NCI-H460 lung it was 113%; in the assay with HOP-92 NSCLC, 112%. The growth is 96% in the assay with NCI-H522 lung; 98.2% in the assay on A549/ATCC NSCLC; 110% in the assay with 786-0 renal; 107% in the assay on COLO 205 colon; 117% in the assay with DU-145 prostate; 113% with K-562 leukemia. In addition, the growth in the assay on MALME-3M melanoma is 121%; with MDA-MB-231 breast it was 120%; in the assay on RXF 393 renal it was 95%; in the assay with SF-268 CNS, 113%; in the assay with SF-295 CNS it was 90.4%; with SF-539 CNS, 106%. Moreover, the growth in the assay with UACC-257 melanoma is 110%; in the assay with M14 melanoma, 128%.

Regarding `COc1cc(C)cc(-c2c(-c3cc(N4CC(O)C4)nc(-c4cccnc4)n3)cnn2C)c1`, the growth is 77.9% with NCI-H23 lung; 91.5% with NCI-H226 lung; 101% in the assay on NCI-H322M lung; 111% in the assay with HOP-62 NSCLC; 90.8% with NCI-H460 lung; 74.7% with HOP-92 NSCLC. Besides, the growth with NCI-H522 lung was 86.5%; with A549/ATCC NSCLC it was 84.9%; in the assay on 786-0 renal, 81.6%; with COLO 205 colon, 104%; in the assay with DU-145 prostate, 89.5%; in the assay with K-562 leukemia, 80.1%. Besides, the growth was 104% with MALME-3M melanoma; 55% in the assay on MDA-MB-231 breast; 77.9% in the assay with RXF 393 renal; 98.5% in the assay with SF-268 CNS; 92.8% in the assay on SF-295 CNS; 94.3% in the assay with SF-539 CNS. In addition, the results for the growth in the assay with UACC-257 melanoma and in the assay on M14 melanoma were 109% and 90.6%, respectively.
